Experiment [1] has as its target Rho-associated protein kinase 1 (Homo sapiens) (UniProt Q13464). To be noted: at 1 µM.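 Also: reported values are mean percent inhibition of ROCK1.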
For experiment [2], the target named is Rho-associated protein kinase 2 (Homo sapiens) (UniProt O75116). Particulars: at 0.1 µM.
For experiment [3] the target is unchanged. Particulars: at 1 µM.
The target of experiment [4] is Ribosomal protein S6 kinase alpha-1 (Homo sapiens) (UniProt Q15418). Particulars: at 0.1 µM.
For experiment [5] the target is unchanged. Particulars: at 1 µM.
In experiment [6] the target is Ribosomal protein S6 kinase alpha-3 (Homo sapiens) (UniProt P51812). To be noted: at 0.1 µM.
For experiment [7] the target is unchanged. Particulars: at 1 µM.
Experiment [8] has as its target Ribosomal protein S6 kinase alpha-2 (Homo sapiens) (UniProt Q15349). To be noted: at 0.1 µM.
Experiment [9] shares this target. To be noted: at 1 µM.
Experiment [10] deals with Ribosomal protein S6 kinase alpha-6 (Homo sapiens) (UniProt Q9UK32). Particulars: at 0.1 µM.
For experiment [11] the target is unchanged. To be noted: at 1 µM.
In experiment [12] the target is T1, Serine/threonine-protein kinase Sgk1 (Homo sapiens) (UniProt O00141).
T1 sequence (whole entry): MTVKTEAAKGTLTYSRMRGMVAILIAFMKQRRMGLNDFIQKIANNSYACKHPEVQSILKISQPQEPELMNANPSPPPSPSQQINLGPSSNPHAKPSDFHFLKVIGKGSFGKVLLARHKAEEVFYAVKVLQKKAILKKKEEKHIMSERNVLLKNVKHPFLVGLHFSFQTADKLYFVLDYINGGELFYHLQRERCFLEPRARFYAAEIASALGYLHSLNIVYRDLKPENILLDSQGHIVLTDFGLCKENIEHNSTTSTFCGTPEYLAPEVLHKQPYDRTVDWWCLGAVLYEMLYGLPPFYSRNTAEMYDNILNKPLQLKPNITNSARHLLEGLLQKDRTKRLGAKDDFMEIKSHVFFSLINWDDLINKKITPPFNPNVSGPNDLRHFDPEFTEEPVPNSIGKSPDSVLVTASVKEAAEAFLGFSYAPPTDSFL
Particulars: at 0.1 µM.

Experiment [13] deals with T1, Serine/threonine-protein kinase Sgk1 (Homo sapiens). To be noted: at 1 µM.
Experiment [14] deals with T2, Serine/threonine-protein kinase Sgk2 (Homo sapiens) (UniProt Q9HBY8).
T2 sequence (whole entry): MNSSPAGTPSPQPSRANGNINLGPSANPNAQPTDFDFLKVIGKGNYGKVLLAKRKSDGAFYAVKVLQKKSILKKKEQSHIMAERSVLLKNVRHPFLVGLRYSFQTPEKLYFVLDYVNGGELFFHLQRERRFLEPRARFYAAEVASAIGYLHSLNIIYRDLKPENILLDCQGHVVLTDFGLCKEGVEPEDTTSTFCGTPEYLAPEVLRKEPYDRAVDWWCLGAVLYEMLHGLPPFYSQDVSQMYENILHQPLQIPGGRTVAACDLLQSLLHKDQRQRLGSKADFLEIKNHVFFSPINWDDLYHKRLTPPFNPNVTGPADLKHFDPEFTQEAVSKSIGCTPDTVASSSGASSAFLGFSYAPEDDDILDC
To be noted: at 0.1 µM.

In experiment [15] the target is T2, Serine/threonine-protein kinase Sgk2 (Homo sapiens). To be noted: at 1 µM.
In experiment [16] the target is T3, Serine/threonine-protein kinase Sgk3 (Homo sapiens) (UniProt Q96BR1).
T3 sequence (whole entry): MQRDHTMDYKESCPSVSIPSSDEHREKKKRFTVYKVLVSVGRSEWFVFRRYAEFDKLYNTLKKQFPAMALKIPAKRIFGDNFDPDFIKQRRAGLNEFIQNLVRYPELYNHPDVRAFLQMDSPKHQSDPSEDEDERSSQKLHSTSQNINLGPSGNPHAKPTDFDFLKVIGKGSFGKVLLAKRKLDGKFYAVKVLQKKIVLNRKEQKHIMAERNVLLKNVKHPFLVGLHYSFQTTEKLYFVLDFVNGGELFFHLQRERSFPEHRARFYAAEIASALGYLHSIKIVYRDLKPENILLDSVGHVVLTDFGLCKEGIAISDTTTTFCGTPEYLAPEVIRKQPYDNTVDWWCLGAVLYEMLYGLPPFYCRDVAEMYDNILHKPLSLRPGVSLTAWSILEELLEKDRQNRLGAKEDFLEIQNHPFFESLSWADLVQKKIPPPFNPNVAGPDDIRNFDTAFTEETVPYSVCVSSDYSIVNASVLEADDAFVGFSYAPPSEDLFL
To be noted: at 0.1 µM.

Experiment [17] deals with T3, Serine/threonine-protein kinase Sgk3 (Homo sapiens). Particulars: at 1 µM.
Experiment [18] has as its target 5'-AMP-activated protein kinase catalytic subunit alpha-1 (Homo sapiens) (UniProt Q13131). Particulars: at 0.1 µM.
The target is the same in experiment [19]. Particulars: at 1 µM.
Experiment [20] concerns the target 5'-AMP-activated protein kinase catalytic subunit alpha-2 (Homo sapiens) (UniProt P54646). Particulars: at 0.1 µM.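 Also: mean inhibition measured on the AMPK complex of alpha2, beta1 and gamma1 subunits.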

The values that follow come from ChEMBL document CHEMBL1961873, “Compounds: GSK PKIS; Assays: Nanosyn kinase panel” (2012).

Each structure is given as a SMILES string.

Chain of Ribosomal protein S6 kinase alpha-3 (Homo sapiens) (P51812 whole entry): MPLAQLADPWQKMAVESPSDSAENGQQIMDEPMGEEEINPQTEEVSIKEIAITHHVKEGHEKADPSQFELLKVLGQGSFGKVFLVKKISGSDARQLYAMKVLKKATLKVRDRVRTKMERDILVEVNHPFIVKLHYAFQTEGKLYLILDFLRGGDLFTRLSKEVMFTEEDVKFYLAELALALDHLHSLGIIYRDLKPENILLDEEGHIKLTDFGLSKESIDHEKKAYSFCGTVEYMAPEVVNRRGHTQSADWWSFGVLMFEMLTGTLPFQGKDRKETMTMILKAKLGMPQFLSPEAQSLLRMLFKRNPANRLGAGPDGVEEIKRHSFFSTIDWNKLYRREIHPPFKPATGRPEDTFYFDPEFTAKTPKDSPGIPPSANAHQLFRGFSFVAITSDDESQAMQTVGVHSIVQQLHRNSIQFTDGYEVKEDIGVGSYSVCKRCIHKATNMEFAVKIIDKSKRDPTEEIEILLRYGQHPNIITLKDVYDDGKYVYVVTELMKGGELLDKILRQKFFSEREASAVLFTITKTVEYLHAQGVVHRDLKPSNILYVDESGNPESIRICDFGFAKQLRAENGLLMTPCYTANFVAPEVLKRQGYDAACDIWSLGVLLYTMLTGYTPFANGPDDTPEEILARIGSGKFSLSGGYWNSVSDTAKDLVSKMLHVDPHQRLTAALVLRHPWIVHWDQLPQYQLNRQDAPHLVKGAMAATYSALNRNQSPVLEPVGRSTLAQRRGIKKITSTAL
Chain of 5'-AMP-activated protein kinase catalytic subunit alpha-2 (Homo sapiens) (P54646 whole entry, looked up): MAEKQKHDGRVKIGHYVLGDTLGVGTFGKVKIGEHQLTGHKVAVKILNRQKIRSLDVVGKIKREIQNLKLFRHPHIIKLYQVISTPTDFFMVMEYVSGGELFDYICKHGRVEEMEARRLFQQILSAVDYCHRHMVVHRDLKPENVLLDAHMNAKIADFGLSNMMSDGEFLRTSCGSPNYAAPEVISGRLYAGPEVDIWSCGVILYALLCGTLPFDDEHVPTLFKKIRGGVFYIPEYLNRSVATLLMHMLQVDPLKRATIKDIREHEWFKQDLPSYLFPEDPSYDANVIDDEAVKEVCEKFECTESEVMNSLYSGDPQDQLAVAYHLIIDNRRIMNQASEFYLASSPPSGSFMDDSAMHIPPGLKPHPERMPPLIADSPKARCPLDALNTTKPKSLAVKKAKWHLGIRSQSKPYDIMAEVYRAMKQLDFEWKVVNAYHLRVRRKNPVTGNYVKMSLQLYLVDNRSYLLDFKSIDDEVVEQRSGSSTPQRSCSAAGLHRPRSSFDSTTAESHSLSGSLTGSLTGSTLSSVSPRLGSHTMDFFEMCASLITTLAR
Chain of 5'-AMP-activated protein kinase catalytic subunit alpha-1 (Homo sapiens) (Q13131 whole entry, looked up): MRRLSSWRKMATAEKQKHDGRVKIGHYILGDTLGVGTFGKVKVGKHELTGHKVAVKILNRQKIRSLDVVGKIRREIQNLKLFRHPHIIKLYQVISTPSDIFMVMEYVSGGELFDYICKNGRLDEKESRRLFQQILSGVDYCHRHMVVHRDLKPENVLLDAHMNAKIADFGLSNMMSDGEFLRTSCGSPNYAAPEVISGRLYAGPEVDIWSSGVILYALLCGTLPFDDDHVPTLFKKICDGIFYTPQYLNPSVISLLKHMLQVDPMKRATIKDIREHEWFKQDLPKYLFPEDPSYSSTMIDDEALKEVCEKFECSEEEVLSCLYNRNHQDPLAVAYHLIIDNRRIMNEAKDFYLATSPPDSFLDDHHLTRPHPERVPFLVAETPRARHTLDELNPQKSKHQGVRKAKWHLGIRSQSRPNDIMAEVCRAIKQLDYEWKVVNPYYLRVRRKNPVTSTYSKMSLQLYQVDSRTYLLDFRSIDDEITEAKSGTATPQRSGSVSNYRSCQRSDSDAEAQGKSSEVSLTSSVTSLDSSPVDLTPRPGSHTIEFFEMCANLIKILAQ
Chain of Ribosomal protein S6 kinase alpha-2 (Homo sapiens) (Q15349 whole entry): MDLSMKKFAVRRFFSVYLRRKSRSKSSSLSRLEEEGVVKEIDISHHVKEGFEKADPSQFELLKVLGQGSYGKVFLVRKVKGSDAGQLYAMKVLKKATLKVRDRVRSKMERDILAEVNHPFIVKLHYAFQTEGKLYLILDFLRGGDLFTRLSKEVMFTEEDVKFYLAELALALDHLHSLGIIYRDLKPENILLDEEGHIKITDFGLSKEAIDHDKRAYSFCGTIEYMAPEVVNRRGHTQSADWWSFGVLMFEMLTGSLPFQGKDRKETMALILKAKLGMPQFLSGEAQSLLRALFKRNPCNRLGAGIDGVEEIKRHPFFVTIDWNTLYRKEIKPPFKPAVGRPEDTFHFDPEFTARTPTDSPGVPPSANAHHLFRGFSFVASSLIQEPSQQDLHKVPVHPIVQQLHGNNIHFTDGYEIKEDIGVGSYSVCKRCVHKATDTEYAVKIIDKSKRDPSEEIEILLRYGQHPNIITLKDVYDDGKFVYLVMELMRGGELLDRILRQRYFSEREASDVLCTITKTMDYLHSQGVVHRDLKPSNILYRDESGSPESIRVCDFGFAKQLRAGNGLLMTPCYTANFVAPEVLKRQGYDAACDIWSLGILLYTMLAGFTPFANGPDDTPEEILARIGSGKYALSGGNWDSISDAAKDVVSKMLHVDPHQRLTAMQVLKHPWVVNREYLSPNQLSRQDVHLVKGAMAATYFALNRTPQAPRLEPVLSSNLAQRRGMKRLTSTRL
Chain of Ribosomal protein S6 kinase alpha-1 (Homo sapiens) (Q15418 whole entry): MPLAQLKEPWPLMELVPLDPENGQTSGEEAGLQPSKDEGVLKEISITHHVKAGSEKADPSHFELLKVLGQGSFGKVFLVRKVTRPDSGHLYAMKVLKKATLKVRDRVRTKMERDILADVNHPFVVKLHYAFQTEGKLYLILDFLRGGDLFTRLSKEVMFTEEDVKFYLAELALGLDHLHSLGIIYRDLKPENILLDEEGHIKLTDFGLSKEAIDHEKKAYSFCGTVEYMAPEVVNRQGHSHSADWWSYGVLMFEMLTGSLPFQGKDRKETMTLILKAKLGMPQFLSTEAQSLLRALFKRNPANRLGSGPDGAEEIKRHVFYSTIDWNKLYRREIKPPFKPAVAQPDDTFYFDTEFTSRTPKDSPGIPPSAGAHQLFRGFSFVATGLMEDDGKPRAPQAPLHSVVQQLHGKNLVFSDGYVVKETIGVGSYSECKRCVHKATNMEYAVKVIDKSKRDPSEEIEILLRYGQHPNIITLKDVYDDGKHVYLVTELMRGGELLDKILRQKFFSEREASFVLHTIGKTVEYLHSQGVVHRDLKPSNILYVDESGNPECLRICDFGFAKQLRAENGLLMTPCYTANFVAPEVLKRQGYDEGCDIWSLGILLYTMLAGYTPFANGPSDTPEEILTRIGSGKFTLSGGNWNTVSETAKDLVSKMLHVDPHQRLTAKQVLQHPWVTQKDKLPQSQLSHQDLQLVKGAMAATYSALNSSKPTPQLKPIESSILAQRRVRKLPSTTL
Chain of Ribosomal protein S6 kinase alpha-6 (Homo sapiens) (Q9UK32 whole entry): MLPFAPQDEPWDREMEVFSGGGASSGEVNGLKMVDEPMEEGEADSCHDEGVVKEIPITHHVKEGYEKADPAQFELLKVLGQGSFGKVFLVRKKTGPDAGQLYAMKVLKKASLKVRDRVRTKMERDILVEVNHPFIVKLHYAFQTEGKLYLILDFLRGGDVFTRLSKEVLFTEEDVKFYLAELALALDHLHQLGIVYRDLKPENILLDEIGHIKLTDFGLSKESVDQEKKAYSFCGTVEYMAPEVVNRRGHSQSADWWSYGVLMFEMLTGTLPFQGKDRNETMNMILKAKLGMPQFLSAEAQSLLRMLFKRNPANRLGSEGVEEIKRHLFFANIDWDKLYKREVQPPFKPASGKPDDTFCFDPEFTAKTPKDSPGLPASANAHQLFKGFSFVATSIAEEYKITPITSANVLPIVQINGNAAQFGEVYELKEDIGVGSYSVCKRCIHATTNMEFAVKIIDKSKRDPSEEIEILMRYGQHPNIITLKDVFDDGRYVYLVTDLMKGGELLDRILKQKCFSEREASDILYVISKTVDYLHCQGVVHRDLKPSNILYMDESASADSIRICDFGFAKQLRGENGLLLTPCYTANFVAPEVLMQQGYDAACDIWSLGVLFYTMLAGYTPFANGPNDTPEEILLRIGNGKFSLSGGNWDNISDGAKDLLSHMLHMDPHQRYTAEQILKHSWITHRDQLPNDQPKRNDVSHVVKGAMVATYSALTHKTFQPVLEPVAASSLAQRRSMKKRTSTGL

For `CC(C)=Cc1cccc2c1/C(=N/Nc1ccc(S(N)(=O)=O)cc1)C(=O)N2`, the inhibition in [1] came to 10.1%; in experiment [2], 3.96%; in experiment [3], 20.5%; in experiment [4], 2.45%; in experiment [5] it was 12.4%; in experiment [6], 1.53%. For the same molecule, the inhibition was determined as 8.42% in experiment [7]; 2.5% in [8]; 16.4% in experiment [9]; 1.61% in [10]; 13.6% in experiment [11]; 0.34% in experiment [12]. The inhibition in [13] was 5.74%; in experiment [14], -2.99%; in experiment [15], 3.04%; in experiment [16], 0.02%; in [17], 0.72%; in experiment [18], 13.9%. For the same molecule, the inhibition in [19] came out at 56.6%; in experiment [20], 3.74%.
Regarding `COc1cccc(-n2ncc3c(N/N=C/c4cccc(F)c4)ncnc32)c1`, the inhibition in experiment [1] turned out to be 2.09%; in [2] it was 1.84%; in experiment [3] it was 2.56%; in experiment [4], 1.59%; in experiment [5], 1.07%; in [6] it was 2.2%. The inhibition is 2.55% in experiment [7]; 2.85% in [8]; 3.5% in experiment [9]; 1.48% in experiment [10]; 3.07% in [11]; 1.3% in [12]. Further, the inhibition in [13] was 2.87%; in experiment [14] it was -1.45%; in experiment [15], 0.6%; in experiment [16], -0.55%; in experiment [17] it was 0.75%; in experiment [18] it was 2.52%. The figures for the inhibition in experiment [19] and in [20] were 5.15% and 4.7%, respectively.
As to `Cc1ccc(C(=O)NC2CCCCC2)cc1-c1ccc(C(=O)NCC2CC2)cc1`, the inhibition turned out to be 1.55% in [1]; 1.31% in [2]; 1.7% in [3]; 1.59% in [4]; 0.15% in [5]; 1.12% in experiment [6]. In addition, the inhibition was 0.57% in experiment [7]; -1.41% in experiment [8]; 0.27% in [9]; -0.04% in experiment [10]; 1.2% in experiment [11]; 3.14% in [12]. The inhibition is 2.69% in experiment [13]; 1.32% in experiment [14]; -1.56% in experiment [15]; 2.99% in experiment [16]; 0.67% in experiment [17]; 2.86% in [18]. For the same molecule, the inhibition in experiment [19] was 0.6%; in [20] it was 3.32%.
For `CCn1c(-c2nonc2N)nc2cnc(Oc3cccc(NC(=O)c4ccc(OCCN5CCOCC5)cc4)c3)cc21`, the inhibition in experiment [2] was 90%; in experiment [3], 90.5%; in experiment [4] it was 26.1%; in experiment [5], 70.6%; in experiment [6], 12.2%; in experiment [7], 54.6%. Besides, the inhibition in experiment [8] was determined as 15.6%; in [9], 61%; in [10], 2.18%; in experiment [11], 13.8%; in experiment [12] it was 7.56%; in [13], 34.7%. The inhibition in experiment [14] turned out to be 15.7%; in experiment [15] it was 58.5%; in experiment [16] it was 36.3%; in experiment [17], 74.3%; in experiment [18], 2.28%; in [19] it was 2.06%. Further, in experiment [20], the inhibition came out at 2.76%.
For the molecule `NCc1ccc(-c2nc(-c3ccc(Cl)c(O)c3)c(-c3ccncc3)[nH]2)cc1`, the inhibition in experiment [1] was 2.17%; in [2], -0.88%; in experiment [3] it was 0.95%; in experiment [4], -0.63%; in [5], 1.3%; in experiment [6] it was -1.01%. For the same molecule, the inhibition is -1.09% in experiment [7]; 0.29% in [8]; 1.53% in experiment [9]; 0.47% in experiment [10]; 0.03% in experiment [11]; 0.62% in [12]. Besides, the inhibition in [13] was 0.21%; in experiment [14], 0.15%; in [16], -0.56%; in [17], -0.81%; in experiment [18], 0.17%; in [19], -1.38%. Besides, in [20], the inhibition was -2.35%.
On to `CS(=O)(=O)CCNCc1ccc(-c2ccc3ncnc(Nc4ccc(OCc5ccccc5)c(Cl)c4)c3c2)o1`, for which the inhibition is 3.86% in experiment [1]; 1.28% in experiment [2]; 5.61% in experiment [3]; 0.36% in [4]; 2.7% in [5]; -1.21% in [6]. Besides, the inhibition in experiment [7] was 1.51%; in [8], 1.08%; in experiment [9], 2.7%; in [10], -0.67%; in experiment [11] it was 0.49%; in [12], 0.96%. The inhibition in experiment [13] is 1.58%; in experiment [14], 2.63%; in experiment [15], 0.46%; in [16], -0.5%; in [17], 1.84%; in [18], -1.82%. Also, the inhibition is -0.45% in [19] and 3.82% in [20].
With `CC1=C(C(=O)Nc2ccc3[nH]ncc3c2)C(c2ccc(F)cc2)NC(=O)N1` (configuration not stated), the inhibition is 64.1% in experiment [2]; 74.5% in [3]; 2.36% in experiment [4]; 15.7% in [5]; 2.28% in experiment [6]; 11.2% in experiment [7]. In addition, the inhibition amounted to 2.36% in experiment [8]; 7.93% in experiment [9]; 2.07% in experiment [10]; 2.82% in experiment [11]; 1.11% in [12]; 7.18% in [13]. For the same molecule, the inhibition in experiment [14] was -1.1%; in experiment [15], 4.13%; in experiment [16], 4.02%; in experiment [17], 6.8%; in experiment [18], 3.82%; in experiment [19] it was 20.4%. Besides, in [20], the inhibition came out at 3.59%.

In general, inhibition refers to the change of the read-out against control, counted positive when it falls.
